The other results are listed elsewhere or left out. Values without a mark were called inactive. Calls of active or inactive are those of the source.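 How the source made its calls: active means inhibition at or below a set negative limit, negative inhibition meaning the enzyme was activated; inactive means the rest.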
Biological target: Hexokinase HKDC1 (Homo sapiens) (UniProt Q2TB90)
Assay: HKDC1 hexokinase activators, confirmation, biochemical, single concentration (AID 504708)
Conditions: recombinant HKDC1, G6PDH/diaphorase resazurin fluorescence; at 20 µM; hits give low values

Hexokinase HKDC1 (Homo sapiens), sequence (Q2TB90 whole entry, looked up): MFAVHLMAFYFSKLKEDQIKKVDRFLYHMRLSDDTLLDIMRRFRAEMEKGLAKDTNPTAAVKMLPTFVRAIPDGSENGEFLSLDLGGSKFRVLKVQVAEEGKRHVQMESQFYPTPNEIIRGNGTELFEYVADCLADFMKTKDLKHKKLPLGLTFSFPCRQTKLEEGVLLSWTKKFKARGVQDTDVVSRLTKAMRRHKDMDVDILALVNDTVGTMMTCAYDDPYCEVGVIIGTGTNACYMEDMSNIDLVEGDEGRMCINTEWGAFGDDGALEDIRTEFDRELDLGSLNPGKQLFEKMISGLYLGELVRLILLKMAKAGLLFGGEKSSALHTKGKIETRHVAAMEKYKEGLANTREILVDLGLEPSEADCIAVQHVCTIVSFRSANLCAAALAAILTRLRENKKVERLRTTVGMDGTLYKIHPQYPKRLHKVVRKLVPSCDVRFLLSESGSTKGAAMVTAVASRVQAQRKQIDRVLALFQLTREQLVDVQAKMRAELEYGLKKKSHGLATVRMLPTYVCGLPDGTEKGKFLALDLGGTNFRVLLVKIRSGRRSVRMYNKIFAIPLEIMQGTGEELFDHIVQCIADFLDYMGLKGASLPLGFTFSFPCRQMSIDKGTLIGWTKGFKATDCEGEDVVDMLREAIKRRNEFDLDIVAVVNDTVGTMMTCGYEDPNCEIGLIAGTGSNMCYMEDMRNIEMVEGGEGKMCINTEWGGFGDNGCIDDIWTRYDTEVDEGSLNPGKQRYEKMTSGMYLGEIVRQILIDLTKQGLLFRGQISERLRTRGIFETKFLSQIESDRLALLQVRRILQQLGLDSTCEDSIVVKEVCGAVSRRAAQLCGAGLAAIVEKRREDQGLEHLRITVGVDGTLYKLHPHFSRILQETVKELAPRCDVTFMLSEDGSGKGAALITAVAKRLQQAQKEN

**Q.** Which inhibition does the source give for CC(C)(C)Nc1c(N)c(=O)oc2ccccc12 here?
**A.** Its inhibition is -27.1%.

**Q.** With O=S(=O)(Nc1ccc(O)c2ccccc12)c1ccc(OC(F)(F)F)cc1 as the compound, how does the inhibition read?
**A.** Its inhibition is 19.8%.

**Q.** With COCCNC(=O)Nc1ccc2nc(-c3ccco3)c(-c3ccco3)nc2c1 as the compound, how does the inhibition read?
**A.** The inhibition was -20.8%.

**Q.** How did the inhibition turn out when CCc1ccc2c(c1)C1(NN=C(c3ccccc3)S1)C(=O)N2 (stereo not given) was run?
**A.** The inhibition was -13.6%.

**Q.** Which inhibition does the source give for Nc1ccc2nc3c(=O)[nH]c(=S)[nH]c3nc2c1 here?
**A.** Its inhibition is -3.17%.

**Q.** Which inhibition does the source give for CCn1cc(C(=O)NCc2ccc3c(c2)OCO3)c2cc(OC)c(OC)cc2c1=O here?
**A.** Its inhibition is 45.9%.

**Q.** For COC(=O)c1ccc(NCc2cc(O)ccc2O)cc1, which inhibition is on record?
**A.** Its inhibition is 65.1%.

**Q.** Which inhibition does the source give for O=c1[nH]c2ccccc2n2c(-c3ccccc3)nnc12 here?
**A.** Its inhibition is 58.5%.

**Q.** How did the inhibition turn out when CN1c2ccc(C=O)c3c(C=O)ccc(c23)N(C)C1(C)C was run?
**A.** Its inhibition is 61.2%.

**Q.** CCCc1nc2oc3c(OCC)ncnc3c2c2c1COC(C)(C)C2 was tested. Which inhibition did it give?
**A.** The inhibition was 14.9%.

**Q.** How did the inhibition turn out when O=C(CSc1n[nH]c(-c2cccnc2)n1)Nc1ccnc2ccccc12 was run?
**A.** The inhibition was 46%.

**Q.** How did the inhibition turn out when CC(=O)/C(=N\Nc1ccc(Cl)cc1Cl)Sc1cccc2cccnc12 was run?
**A.** Its inhibition is -44.8% (active).

**Q.** Cc1cc(C2=NNC(=Nc3ccc(S(=O)(=O)N4CCOCC4)cc3)SC2)c(C)n1CC1CCCO1 (stereo not given) was tested. Which inhibition did it give?
**A.** Its inhibition is -55.8% (active).

**Q.** For CCOC(=O)CSc1nc2ccc(C)cc2n2cnnc12, which inhibition is on record?
**A.** The inhibition was 63.8%.

**Q.** Which inhibition does the source give for C[N+](C)(CCCCCC[N+](C)(C)CCCN1C(=O)c2cccc3cccc(c23)C1=O)CCCN1C(=O)c2cccc3cccc(c23)C1=O here?
**A.** Its inhibition is -82% (active).

**Q.** With O=C(Nc1ccccc1Cl)/C(Cl)=C(\Cl)S(=O)c1ccccc1 (stereo not given) as the compound, how does the inhibition read?
**A.** Its inhibition is -5.2%.

**Q.** For CCOc1cc(/C=N/n2cnnc2)c(Br)cc1O, which inhibition is on record?
**A.** The inhibition was 28.4%.

**Q.** For CCOC(=O)C1=C(c2ccc(OC)cc2)C(=O)c2ccccc2C1=O, which inhibition is on record?
**A.** Its inhibition is 75%.

**Q.** With O=C(CSc1cccc2cccnc12)N/N=C/c1cccnc1 as the compound, how does the inhibition read?
**A.** Its inhibition is -46.6% (active).

**Q.** Which inhibition does the source give for O=C(c1cccnc1)N(c1cc2sc(=O)oc2c2ccccc12)S(=O)(=O)c1ccccc1 here?
**A.** Its inhibition is -5%.
